# This is a sample that favours compounds with a hit; in the whole collection about 7.5% have one here.
# FLuc modulator = qHTS profiling assay for firefly luciferase inhibitor/activator using purifed enzyme and Km concentrations of substrates (counterscreen for miR-21 project); 360,000 tested, 6.9% active; purified FLuc, Km substrates, luminescence inhibition; Potency, µM (top dose mostly 57.5 µM), inactives show at the top dose activity change, negative = inhibition, most hits filed as inhibitors; AID 588342, 2011; Luciferin 4-monooxygenase (Photinus pyralis), P08659;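 further: plate controls were vehicle for no effect and reference inhibitor for full effect; nearly all actives have a fitted effect of over 55% in size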
# Target sequence (P08659 whole entry, looked up): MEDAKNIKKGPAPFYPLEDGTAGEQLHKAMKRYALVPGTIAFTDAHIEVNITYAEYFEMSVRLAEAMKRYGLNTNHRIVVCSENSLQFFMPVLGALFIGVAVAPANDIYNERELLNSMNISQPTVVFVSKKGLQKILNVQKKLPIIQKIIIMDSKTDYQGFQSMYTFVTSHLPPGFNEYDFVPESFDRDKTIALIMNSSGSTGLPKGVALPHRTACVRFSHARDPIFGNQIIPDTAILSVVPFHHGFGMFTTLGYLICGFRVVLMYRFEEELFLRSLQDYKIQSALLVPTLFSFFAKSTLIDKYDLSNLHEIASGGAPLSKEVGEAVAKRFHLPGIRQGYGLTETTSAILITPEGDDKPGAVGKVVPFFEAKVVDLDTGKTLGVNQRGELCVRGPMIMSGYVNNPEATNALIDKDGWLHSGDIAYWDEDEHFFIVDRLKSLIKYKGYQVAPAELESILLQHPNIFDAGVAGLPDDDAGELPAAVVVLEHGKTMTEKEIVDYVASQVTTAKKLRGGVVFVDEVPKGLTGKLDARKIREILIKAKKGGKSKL
#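 Purified P. pyralis luciferase (10nM final) with 10uM D-luciferin and 10uM ATP (Km levels) in 50mM Tris acetate pH 7.5, 10mM Mg acetate, 0.01% Tween-20, 0.05% BSA; qHTS 6-point titration, ~60 µM downward; luminescence read.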
# Rab9 prom act = qHTS Assay for Rab9 Promoter Activators. Huh7 Rab9 promoter-luciferase reporter, luminescence, 24 h. Potency, µM (highest dose often 9.22 µM), without a hit: at the highest dose activation, negative = inhibition, most hits filed as activators. 320,000 tested, 2.8% active; further: % of control where 0% means no effect; nearly all actives have a fitted effect of over 60% in size
#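 Rab9 promoter-driven luciferase in stably transfected Huh7 cells; 1500 cells/well rested 2 h, exposed to compound in DMSO for 24 h at 37 °C, 5% CO2. Luminescence read 10 min after adding luciferase reagent at ambient temperature.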
# Luc counter = Counterscreen for Luciferase (Kinase-Glo TM) Inhibition. Luciferin 4-monooxygenase (Photuris pensylvanica), Q27757. Kinase-Glo luciferase, ATP luminescence, 8 min. Potency, µM (top dose mostly 38.3 µM), for the others: top-dose activity change, negative = inhibition, usual class: inhibitors. 200,000 tested, 0.28% active. AID 1379, 2008; further: on the % scale 0 is the no-effect control and ±100 the full control effect; nearly all actives have a fitted effect of over 60% in size
#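 Substrate mix (final 50 mM imidazole pH 7.2, 50 mM KCl, 7 mM MgCl2, 10 uM ATP, 0.01% Tween 20, 0.05% BSA) plus pin-tool compound, then Kinase-Glo detection mix; 8 min ambient, luminescence read.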
# NPC1 prom act = qHTS Assay for NPC1 Promoter Activators | Potency, µM (series often up to 9.22 µM), inactives show top-dose activation, hits mostly activators | Huh7 NPC1 promoter luciferase reporter, 24 h | AID 485313, 2010 | 320,000 tested, 2.4% active; further: % of control where 0% means no effect; nearly all actives have a fitted effect of over 60% in size
#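 Luciferase expression driven by the NPC1 promoter was measured in stably transfected Huh7 cells after a 24 h compound incubation, using a luciferase reagent and a luminescence read.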
# ELG1 genotox = qHTS screen for small molecules that induce genotoxicity in human embryonic kidney (HEK293T) cells expressing luciferase-tagged ELG1; HEK293T ELG1-luciferase reporter, luminescence, 16 h; Potency, µM (highest dose often 46 µM), for the others: at the top dose activity change, positive = activation, most hits filed as activators; 330,000 tested, 1.3% active; further: % of control where 0% means no effect; nearly all actives have a fitted effect of over 60% in size
#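 Step 1: seed 2,000 HEK293T ELG1-luciferase cells per well. Step 2: add compound or DMSO, incubate 16 hr at 37 °C. Step 3: ONE-Glo, 30 min at room temperature, read luminescence.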
# SMN2 splice enh = qHTS Assay for Enhancers of SMN2 Splice Variant Expression; HEK293 SMN2-luciferase splicing reporter, luminescence, 30-36 h; Potency, µM (series often up to 46.1 µM), for the others: at the highest dose activity change, positive = activation, hits mostly activators; 210,000 tested, 2.8% active; AID 1458, 2008; further: % of control where 0% means no effect; nearly all actives have a fitted effect of over 55% in size
#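 qHTS luciferase splicing reporter: luminescence rises when SMN2 exon 7 is included in transfected HEK293 cells. Compound exposure lasted 30-36 h at 37C, with 4.5 mM final sodium butyrate as control, followed by a ONE-Glo read.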
# Starred values were filed as active, the others as inactive; ? = inconclusive; · = no result shown; [ ] = remark or other dose. The call rests on the fitted dose curve; in most records, active means well fitted curve in the direction sought with a large enough effect; inconclusive means small, poorly fitted or top-dose-only effect, or another doubt; inactive means no such curve, though single readings can be large; an effect the other way counts as inactive or inconclusive. Potency means the concentration at half of the fitted maximal effect.
SMILES,FLuc modulator,Rab9 prom act,Luc counter,NPC1 prom act,ELG1 genotox,SMN2 splice enh
CCCCOC(=O)Sc1nc2ccccc2o1,15µM*,-11%,1%,-2%,-7%,13%
COc1ccc(Nc2cc(C(=O)NCCCN(C)Cc3ccccc3)c3ccccc3n2)c(OC)c1,-17%,·,·,·,·,·
Cc1ccccc1C(=O)NNc1ncnc2c1cnn2-c1cccc(Cl)c1,4%,·,·,·,·,·
COc1ccc(-c2noc(CCC(=O)O)n2)cc1,-26%,-12%,-1%,-5%,0%,-17%
O=C(NN=C1CCC(=NNC(=O)c2ccccn2)CC1)c1ccccn1,?,9%,-2%,0%,?,·
O=S(=O)(c1ccccc1)N1CCN(c2nc3ccccc3s2)CC1,5%,?,3%,21%,?,-4%
C/C(=N\Nc1cc(C)nc(NCc2ccccc2)n1)c1cccc([N+](=O)[O-])c1,12µM*,-5%,·,1%,-2%,·
CCc1ccc(/C=C2\SC(=S)N(CCC(=O)N3CCN(C)CC3)C2=O)cc1,2.7µM*,-6%,-2%,-6%,-1%,-40%
O=C(N/N=C/c1c[nH]c2ccccc12)c1ccc(O)c(O)c1,2.4µM*,9%,·,-2%,0%,·
O=C(CN1C(=O)/C(=C/c2ccc(C(F)(F)F)cc2)Sc2ccccc21)NCCCN1CCOCC1,?,-1%,·,-4%,1%[9.26 µM],·
COc1cc(/C=C(\C#N)c2nc3ccc(C)cc3[nH]2)ccc1OC(C)C,-17%,·,·,·,·,-7%
COc1cccc(/C=N/NC(=O)c2nc(-c3ccccc3)cc(-c3ccccc3)n2)c1,2.4µM*,3%,-6%,-2%,-9%,-18%
CCc1nnc(NC(=O)c2nc(SCc3ccc(F)cc3)ncc2Cl)s1,12µM*,·,·,·,·,2%
Cc1ccc(S(=O)(=O)NC(=O)Nc2ccc(N(C)C)cc2)cc1,24µM*,?,·,5%,?,·
O=C(CSc1nccc(=O)[nH]1)c1cc2ccccc2o1,15µM*,4%,·,-4%,10%,·
Cc1cc(C)c(Cn2cnc3nc4c(cc3c2=O)CCCC4)c(C)c1,-16%,·,·,·,·,·
C=CCn1cnc2c(sc3nc(C)cc(C)c32)c1=O,17µM*,19%,·,6%,?,·
O=C(O)c1ccccc1NC(=S)NC(=O)c1cccc2ccccc12,-19%,-3%,0%,-3%,-2%,3%
CCC(=O)O[C@@H]1[C@H](C)O[C@H](O[C@H]2[C@@H](N(C)C)[C@H](O)[C@@H](O[C@@H]3[C@@H](CC=O)C[C@@H](C)[C@@H](O)/C=C\C=C/C[C@@H](C)OC(=O)C[C@@H](OC(=O)CC)[C@H]3OC)O[C@H]2C)C[C@]1(C)O,·,·,-4%[17.1 µM],·,·,-21%[20.6 µM]
CCCCOc1ccc(-c2ncc(C(=O)O)c(C)n2)cc1,2.4µM*,0.56µM*,-6%,0.5µM*,12%,14µM*
CN(C)C(=O)c1ccc(NC(=O)c2cncc(Br)c2)cc1,?,22%,-20%,17%,-4%,?
CCOc1ccc(C(=O)Nc2cc(C)on2)cc1,3.4µM*,1.4µM*,-23%,1.1µM*,?,8.9µM*
O=C(Nc1cccc(C(=O)N2CCN(c3cccc(Cl)c3)CC2)c1)c1ccccc1,-5%,1%,-1%,0%,-19%,-23%
O=C(Nc1ccccc1O)c1cc2cc(Br)ccc2oc1=O,?,?,·,3.5µM*,?,·
Cc1ccc(-n2ncc3c(NC4CCCCC4)ncnc32)cc1,0.43µM*,·,·,·,·,·
SMILES,FLuc modulator,Rab9 prom act,Luc counter,NPC1 prom act,ELG1 genotox,SMN2 splice enh
COC(=O)c1cc(NC(=O)c2ccc(-c3ccccc3)cc2)ccc1Cl,-2%,-5%,2%,-1%,-1%,-61%
c1ccc2cc(C3=NCCN3)ncc2c1,·,·,-1%,·,·,·
Cc1cc(C)n2nc(C(=O)Nc3ccc4c(c3)OCO4)cc2n1,4.8µM*,3.2µM*,-13%,1.3µM*,2.1µM*,7.9µM*
COc1ccc(-n2c(SCC(=O)Nc3ccc4c(c3)OCO4)nc3c([nH]c4ccccc43)c2=O)cc1,4%,·,·,·,·,·
O/N=C\c1cnc(N2CCN(c3ccccc3)CC2)s1,17µM*,?,·,16%,?,·
Cc1ccc(-n2cc3c(c2-c2ccccc2Br)c(=O)n(C)c(=O)n3C)cc1N,4%,·,·,·,·,10%
CC(=O)c1cccc(NC(=O)c2cccc(NC(=O)c3ccco3)c2)c1,-15%,8%,·,-1%,-3%,·
O=C(Nc1ccc2c(c1)nc1n2CCN(C2CCCCC2)C1)c1ccco1,-19%,17%,·,14%,-2%,·
O=C(c1ccc2nc(Cc3ccccc3F)oc2c1)N1CCCC1,9.5µM*,1.3µM*,·,2.8µM*,10µM*,·
N/C(Cc1cccs1)=N\OC(=O)COc1ccc(Br)cc1Cl,11µM*,25%,-5%,?,?,6%
COc1ccc(NC(=O)c2cc3ccccc3cc2OC)cc1,3.4µM*,29%,·,?,?,·
Cc1cccc(-n2c(C)cc(/C=C3\NC(=O)NC3=O)c2C)c1,6.7µM*,24%,·,20%,?,·
CN(CC(=O)Nc1ccccc1Br)C(=O)c1cc2c(s1)CCCCC2,11µM*,29%,·,26%,?,·
COc1ccc(-n2cnc3sc(-c4ccccc4)cc3c2=O)cc1,?,0.63µM*,2%,0.56µM*,?,6.3µM*
O=C(NCC1CCCO1)C1CCN(C(=O)c2ccc(Cl)cc2)CC1 (stereo not drawn),2%,-19%,-3%,0%,2%,-16%

# Assay outcomes as filed in PubChem BioAssay.
